Measurements published in PubChem BioAssay (NCATS).
Results filed as inconclusive are left out. Activity calls are given as the source filed them. Unless noted, calls come from the whole dose curve.

Legend:
[1] = target: Bile acid receptor (Homo sapiens) (UniProt Q96RI1); experiment: qHTS assay for small molecule agonists of farnesoid X receptor signaling (AID 588527); settings: HEK293T FXR-UAS-bla, beta-lactamase ratio, 16 h; activation: stronger effect = higher value;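 note: series mostly up to about 77 µM; 0% = vehicle basal and 100% = reference agonist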
Bile acid receptor (Homo sapiens), sequence (Q96RI1 whole entry, looked up): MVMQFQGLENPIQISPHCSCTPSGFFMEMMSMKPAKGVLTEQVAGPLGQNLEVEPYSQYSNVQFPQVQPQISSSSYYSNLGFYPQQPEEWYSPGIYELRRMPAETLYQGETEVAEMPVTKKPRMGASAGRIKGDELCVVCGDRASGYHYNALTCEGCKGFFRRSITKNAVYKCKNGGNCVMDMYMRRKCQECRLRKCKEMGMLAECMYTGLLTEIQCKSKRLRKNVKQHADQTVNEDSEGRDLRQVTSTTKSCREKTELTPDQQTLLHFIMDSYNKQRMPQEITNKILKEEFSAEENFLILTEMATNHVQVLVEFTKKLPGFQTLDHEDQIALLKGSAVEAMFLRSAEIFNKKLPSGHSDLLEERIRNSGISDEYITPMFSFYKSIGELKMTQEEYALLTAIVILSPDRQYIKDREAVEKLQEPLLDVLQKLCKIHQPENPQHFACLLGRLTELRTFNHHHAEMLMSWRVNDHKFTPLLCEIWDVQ
Method in brief: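 Agonist-mode beta-lactamase reporter in GeneBLAzer FXR-UAS-bla HEK293T cells, titration up to 92 uM, 16 h exposure at 37 C, CCF4 fluorescence. Response scaled to DMSO (0%) and 100 uM chenodeoxycholic acid (100%), then Hill-fitted for EC50 and efficacy.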

[2] = target: Glucocorticoid receptor (Homo sapiens) (UniProt P04150); experiment: qHTS assay for small molecule agonists of glucocorticoid receptor signaling (AID 588532; active = well fitted curve in the direction sought with a large enough effect in the signal ratio, with a control signal flat; the % refers to the signal ratio;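 note: 100% = dexamethasone at 0.1 µM and 0% = DMSO only wells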); settings: HeLa MMTV-bla, beta-lactamase ratio, agonist, 18 h; activation: stronger effect = higher value, percent of dexamethasone control, DMSO zero
Glucocorticoid receptor (Homo sapiens), sequence (P04150 whole entry, looked up): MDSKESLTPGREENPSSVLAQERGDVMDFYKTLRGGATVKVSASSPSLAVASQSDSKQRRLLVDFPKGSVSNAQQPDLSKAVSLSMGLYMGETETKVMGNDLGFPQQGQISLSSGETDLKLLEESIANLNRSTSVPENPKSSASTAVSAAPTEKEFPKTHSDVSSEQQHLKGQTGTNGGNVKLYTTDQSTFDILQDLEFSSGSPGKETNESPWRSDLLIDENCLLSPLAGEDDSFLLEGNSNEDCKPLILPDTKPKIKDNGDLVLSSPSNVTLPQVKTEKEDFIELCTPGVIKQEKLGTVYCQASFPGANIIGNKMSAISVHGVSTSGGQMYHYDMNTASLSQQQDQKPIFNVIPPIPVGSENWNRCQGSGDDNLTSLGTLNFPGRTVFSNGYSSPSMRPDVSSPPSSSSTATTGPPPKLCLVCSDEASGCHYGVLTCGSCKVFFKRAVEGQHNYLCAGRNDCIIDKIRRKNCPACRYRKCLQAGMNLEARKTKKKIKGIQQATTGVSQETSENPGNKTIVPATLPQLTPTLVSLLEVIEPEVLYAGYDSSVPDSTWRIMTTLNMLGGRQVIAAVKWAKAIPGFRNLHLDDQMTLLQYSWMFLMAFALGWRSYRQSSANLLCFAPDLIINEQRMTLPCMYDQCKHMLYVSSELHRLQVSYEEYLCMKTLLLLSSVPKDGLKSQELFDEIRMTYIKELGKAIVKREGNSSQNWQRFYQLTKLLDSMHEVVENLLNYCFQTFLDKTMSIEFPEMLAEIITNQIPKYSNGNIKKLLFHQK
Method in brief: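 MMTV-bla HeLa beta-lactamase reporter cells in 1% charcoal/dextran FBS medium, compounds up to 92 uM for 18 h at 37 C, CCF4 readout; normalized to 0.1 uM dexamethasone (100%), EC50 and efficacy from Hill fits.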

[3] = qHTS assay for small molecule antagonists of peroxisome proliferator-activated receptor delta signaling (AID 588535; active = well fitted inhibition curve with a large enough effect in the signal ratio, with a control signal flat, not every such curve was filed as active; the % refers to the signal ratio;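 for max response: cells co-treated with a PPAR-delta agonist as stimulator during compound exposure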); settings: HEK293T PPARd-UAS-bla, beta-lactamase FRET ratio, 18 h; 460 nm channel
Method in brief: (§1)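 Antagonist-mode beta-lactamase reporter (GeneBLAzer PPAR-delta-UAS-bla) in HEK293T cells, 2% charcoal/dextran FBS, 4000 cells/well. Compound titrations, 18 h at 37 C; CCF4 ratio read, IC50 and efficacy from Hill fits.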

[4] = target: Peroxisome proliferator-activated receptor delta (Homo sapiens) (UniProt Q03181); experiment: as above
Peroxisome proliferator-activated receptor delta (Homo sapiens), sequence (Q03181 whole entry, looked up): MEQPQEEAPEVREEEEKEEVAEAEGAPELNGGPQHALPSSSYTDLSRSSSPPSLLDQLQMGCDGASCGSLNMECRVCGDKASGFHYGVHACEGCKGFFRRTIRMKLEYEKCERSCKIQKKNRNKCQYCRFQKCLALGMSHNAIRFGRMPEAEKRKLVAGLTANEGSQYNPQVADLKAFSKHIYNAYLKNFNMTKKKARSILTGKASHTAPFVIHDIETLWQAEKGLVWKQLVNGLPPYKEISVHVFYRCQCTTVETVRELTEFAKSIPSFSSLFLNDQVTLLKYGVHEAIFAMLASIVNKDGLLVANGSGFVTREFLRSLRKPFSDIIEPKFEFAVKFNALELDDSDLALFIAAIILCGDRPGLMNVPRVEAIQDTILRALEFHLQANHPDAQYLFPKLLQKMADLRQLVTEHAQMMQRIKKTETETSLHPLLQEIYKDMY
Method in brief: as §1

[5] = target: Peroxisome proliferator-activated receptor gamma (Homo sapiens) (UniProt P37231); experiment: qHTS assay for small molecule agonists of peroxisome proliferator-activated receptor gamma signaling (AID 588536; active = well fitted curve in the direction sought with a large enough effect in the signal ratio, with a control signal flat, not every such curve was filed as active; the % refers to the signal ratio;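 note: 0% = DMSO basal wells and 100% = rosiglitazone at 2 µM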)
Peroxisome proliferator-activated receptor gamma (Homo sapiens), sequence (P37231 whole entry, looked up): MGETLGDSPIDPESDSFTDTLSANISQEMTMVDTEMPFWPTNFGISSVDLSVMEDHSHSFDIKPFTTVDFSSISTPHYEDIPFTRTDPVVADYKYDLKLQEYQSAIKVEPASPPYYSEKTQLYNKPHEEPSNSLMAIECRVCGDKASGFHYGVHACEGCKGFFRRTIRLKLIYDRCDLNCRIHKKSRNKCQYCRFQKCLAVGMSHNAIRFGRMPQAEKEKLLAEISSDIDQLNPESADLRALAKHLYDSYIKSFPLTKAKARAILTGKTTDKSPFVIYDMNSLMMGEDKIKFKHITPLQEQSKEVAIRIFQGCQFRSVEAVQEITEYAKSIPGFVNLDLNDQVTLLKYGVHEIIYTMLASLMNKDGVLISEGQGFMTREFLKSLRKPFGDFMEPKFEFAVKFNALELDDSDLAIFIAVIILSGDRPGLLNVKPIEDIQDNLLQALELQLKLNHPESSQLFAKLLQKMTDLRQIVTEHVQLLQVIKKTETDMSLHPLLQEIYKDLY
Method in brief: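 Ratiometric blue/green fluorescence (405 nm excitation; 460 and 530 nm emission) from CCF4-loaded HEK293 reporter cells serves as signal. Exposure to test compounds lasts 16 h at 37 C in medium containing 1% charcoal/dextran-treated serum.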

[6] = target: Vitamin D3 receptor (Homo sapiens) (UniProt P11473); experiment: qHTS assay for small molecule antagonists of vitamin D receptor signaling (AID 588541);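 note: receptor activated by calcitriol during compound treatment; series mostly up to about 77 µM; % is set by controls: 0 for no effect and ±100 for the full control effect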
Vitamin D3 receptor (Homo sapiens), sequence (P11473 whole entry, looked up): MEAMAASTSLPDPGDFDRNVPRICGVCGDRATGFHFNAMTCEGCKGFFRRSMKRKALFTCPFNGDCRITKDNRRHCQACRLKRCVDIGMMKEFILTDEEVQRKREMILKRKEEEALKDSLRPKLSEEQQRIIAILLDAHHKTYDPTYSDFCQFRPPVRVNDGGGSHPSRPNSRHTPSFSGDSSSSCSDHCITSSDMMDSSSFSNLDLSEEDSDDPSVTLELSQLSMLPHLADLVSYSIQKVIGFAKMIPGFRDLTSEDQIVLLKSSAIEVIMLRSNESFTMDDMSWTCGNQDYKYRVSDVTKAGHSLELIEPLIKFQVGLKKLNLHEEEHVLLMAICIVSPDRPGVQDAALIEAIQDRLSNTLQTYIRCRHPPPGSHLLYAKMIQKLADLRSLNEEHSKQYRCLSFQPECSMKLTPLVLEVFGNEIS
Method in brief: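 VDR-UAS-bla HEK293T cells in 2% charcoal-stripped FBS were stimulated with 1-alpha,25-dihydroxyvitamin D3 (3 nM final) plus compound for 16 h at 37 C. The beta-lactamase CCF4 readout was normalized to 50 nM agonist and DMSO, and Hill fits gave IC50.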

[7] = target: Thyroid hormone receptor beta (Homo sapiens) (UniProt P10828); experiment: qHTS assay for small molecule agonists of thyroid hormone receptor beta signaling (AID 588545)
Thyroid hormone receptor beta (Homo sapiens), sequence (P10828 whole entry, looked up): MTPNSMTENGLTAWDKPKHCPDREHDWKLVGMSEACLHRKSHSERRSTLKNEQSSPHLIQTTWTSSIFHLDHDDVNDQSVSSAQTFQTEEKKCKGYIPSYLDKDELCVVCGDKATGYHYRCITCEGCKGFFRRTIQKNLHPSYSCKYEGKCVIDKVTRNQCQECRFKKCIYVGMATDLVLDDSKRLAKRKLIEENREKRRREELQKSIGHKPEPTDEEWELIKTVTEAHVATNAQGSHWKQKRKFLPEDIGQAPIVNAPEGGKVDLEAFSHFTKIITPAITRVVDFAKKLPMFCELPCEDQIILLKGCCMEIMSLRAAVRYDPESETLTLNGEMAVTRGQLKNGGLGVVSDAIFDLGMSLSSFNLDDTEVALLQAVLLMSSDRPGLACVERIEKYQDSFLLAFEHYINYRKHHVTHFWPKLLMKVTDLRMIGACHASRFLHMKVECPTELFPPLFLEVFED
Method in brief: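 Agonist activity was read as beta-lactamase CCF4 fluorescence (405 ex, 460/530 em), scaled between DMSO (0%) and 10 nM T3 (100%), then Hill-fitted for EC50 and efficacy. HEK 293 TR-UAS-bla cells in 2% charcoal/dextran FBS medium were exposed 18 h at 37 C.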

[8] = qHTS assay for small molecule antagonists of retinoid X receptor alpha signaling (AID 588546; active = well fitted inhibition curve with a large enough effect in the signal ratio, with a control signal flat, not every such curve was filed as active; the % refers to the signal ratio;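 note: cells stimulated with 9-cis-retinoic acid as agonist; % is set by controls: 0 for no effect and ±100 for the full control effect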); settings: HEK293T RXRa-UAS-bla, beta-lactamase ratio, antagonist mode; measured here: W530 green channel, cytotoxicity proxy
Method in brief: (§2)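 Beta-lactamase reporter inhibition, read as CCF4 fluorescence ratio (ex 405, em 460/530 nm) after 2 h at RT. HEK293T UAS-bla cells, 2500/well, were stimulated with 9-cis-RA at 500 or 100 nM final alongside test compound for 18 h at 37 C.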

[9] = target: Retinoic acid receptor RXR-alpha (Homo sapiens) (UniProt P19793); experiment: as above; settings: HEK293T RXRa-UAS-bla, beta-lactamase ratio, antagonist mode
Retinoic acid receptor RXR-alpha (Homo sapiens), sequence (P19793 whole entry, looked up): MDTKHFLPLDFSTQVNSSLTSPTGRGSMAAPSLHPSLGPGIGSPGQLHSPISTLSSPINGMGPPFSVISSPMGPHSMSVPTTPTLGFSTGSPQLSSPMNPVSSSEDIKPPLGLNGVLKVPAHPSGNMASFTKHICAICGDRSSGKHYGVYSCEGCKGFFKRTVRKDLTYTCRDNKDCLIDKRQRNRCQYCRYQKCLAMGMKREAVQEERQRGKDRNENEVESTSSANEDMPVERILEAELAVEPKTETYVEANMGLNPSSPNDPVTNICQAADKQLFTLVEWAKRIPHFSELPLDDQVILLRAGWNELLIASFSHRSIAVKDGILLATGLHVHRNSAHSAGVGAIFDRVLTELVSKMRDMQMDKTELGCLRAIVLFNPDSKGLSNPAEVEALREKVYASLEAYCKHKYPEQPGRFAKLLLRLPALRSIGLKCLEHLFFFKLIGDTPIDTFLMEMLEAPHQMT
Method in brief: as §2

[10] = target: Thyroid hormone receptor beta (Homo sapiens) (UniProt P10828); experiment: qHTS assay for small molecule antagonists of thyroid hormone receptor beta signaling (AID 588547; active = well fitted inhibition curve with a large enough effect in the signal ratio, with a control signal flat, not every such curve was filed as active; the % refers to the signal ratio;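 note: cells stimulated with 0.4 nM T3 agonist during compound exposure; series mostly up to about 77 µM; % is set by controls: 0 for no effect and ±100 for the full control effect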); settings: TR-UAS-bla HEK293, beta-lactamase ratio, antagonist mode, 18 h
Method in brief: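 TR-UAS-bla GripTite HEK293 cells in 2% charcoal/dextran FBS medium; compounds 0.59 nM to 92 uM with T3 at 0.4nM final, 18 h at 37 C. Beta-lactamase read by CCF4 fluorescence (460/530 nm); Hill fits gave IC50 and efficacy.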

[11] = qHTS assay for small molecule activators of the p53 signaling pathway (AID 651743; active = well fitted activation curve with a large enough effect in the signal ratio, not every such curve was filed as active; the % refers to the signal ratio; note: potency is the fitted concentration of half-maximal effect; for activation: series mostly up to about 92 µM; % of control where 0% means no effect); settings: HCT-116 p53RE-bla, beta-lactamase FRET ratio, 16 h; activation: stronger effect = higher value
Method in brief: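 p53RE-bla HCT-116 cells carrying a beta-lactamase reporter under p53 response elements were exposed to compounds for 16 hours at 37 C. Reporter activity read as fluorescence after 2 hours at room temperature with LiveBLAzer B/G FRET substrate.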

[12] = qHTS assay for small molecule activators of the nuclear factor-kappa B (NF-kB) signaling pathway (AID 651749; active = well fitted activation curve with a large enough effect in the signal ratio; the % refers to the signal ratio; note: series mostly up to about 77 µM; % of control where 0% means no effect); settings: NF-kB-bla ME-180 cells, beta-lactamase FRET ratio, 16 h; activation: stronger effect = higher value
Method in brief: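 NF-kB-bla ME-180 cells carrying a beta-lactamase reporter under an NF-kB response element, 2,000 cells/well, exposed to compound for 16 hr at 37C; FRET-based beta-lactamase fluorescence read-out of pathway activation.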

[13] = qHTS assay for environmental chemicals that activate the Aryl hydrocarbon Receptor (AhR) signaling pathway (AID 651777; active = well fitted curve in the direction sought with a large enough effect; an effect the other way counts as inactive or inconclusive; note: % of control where 0% means no effect; nearly all actives have a fitted effect of over 15% in size); settings: 1A2-DRE human hepatoma cells, luciferase, 24 h; activation: stronger effect = higher value
Method in brief: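 Luminescence (One-Glo, 30 min, room temperature) reports AhR-driven luciferase in stably transfected human hepatoma cells bearing DRE and CYP1A2 promoter. Cells (1,200/well) were treated with compound for 24 hr at 37 C in qHTS format.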

[14] = target: Peroxisome proliferator-activated receptor alpha (Homo sapiens) (UniProt Q07869); experiment: qHTS assay for small molecule agonists of the peroxisome proliferator-activated receptor alpha (PPARalpha) signaling pathway (AID 651778; active = well fitted curve in the direction sought with a large enough effect; an effect the other way counts as inactive or inconclusive; note: % of control where 0% means no effect); settings: PathHunter PPARalpha complementation, chemiluminescence, 6 h; max response: stronger effect = higher value
Peroxisome proliferator-activated receptor alpha (Homo sapiens), sequence (Q07869 whole entry, looked up, the tested form may be a part): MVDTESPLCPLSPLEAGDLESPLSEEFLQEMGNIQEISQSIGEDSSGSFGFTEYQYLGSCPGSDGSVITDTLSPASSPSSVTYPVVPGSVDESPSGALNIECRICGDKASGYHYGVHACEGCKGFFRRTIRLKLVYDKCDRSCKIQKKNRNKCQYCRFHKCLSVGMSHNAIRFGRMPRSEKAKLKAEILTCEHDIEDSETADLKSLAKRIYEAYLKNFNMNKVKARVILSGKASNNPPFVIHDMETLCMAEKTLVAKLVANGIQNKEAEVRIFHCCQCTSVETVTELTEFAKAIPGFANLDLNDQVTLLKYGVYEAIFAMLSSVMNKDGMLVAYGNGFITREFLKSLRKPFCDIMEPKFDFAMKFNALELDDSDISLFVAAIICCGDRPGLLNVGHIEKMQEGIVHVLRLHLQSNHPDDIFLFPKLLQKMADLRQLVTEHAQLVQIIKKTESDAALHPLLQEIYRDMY
Method in brief: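 Enzyme-fragment complementation assay in which ligand-bound PPARalpha translocates and forms an active enzyme that generates chemiluminescence. Cells were plated overnight, exposed to compound for 6 hr at 37 C, and then given detection reagent for 60 min at room temperature.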

[15] = qHTS assay for small molecule agonists of the antioxidant response element (ARE) signaling pathway measured by Nrf2-dependant transcriptional activity (AID 720636; active = well fitted curve in the direction sought with a large enough effect in the repeat runs; an effect the other way counts as inactive or inconclusive; note: % of control where 0% means no effect)
Method in brief: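 Nrf2-dependent transcription read as ONE-Glo luciferase signal from ARE-luc HepG2 reporter cells after 16 hr compound treatment at 37 C, 5% CO2, in assay medium with 1% dialyzed FBS.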

[16] = target: Peroxisome proliferator-activated receptor delta (Homo sapiens) (UniProt Q03181); experiment: qHTS assay for small molecule agonists of peroxisome proliferator-activated receptor delta signaling (AID 588534);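 note: 0% = DMSO basal wells and 100% = positive control agonist at 10 µM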
Method in brief: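 Cells carrying a PPAR-delta beta-lactamase reporter were treated with compounds for 18 h at 37 °C in agonist mode. CCF4 fluorescence was read after 2 h; EC50 and efficacy from Hill fits.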

[17] = target: Vitamin D3 receptor (Homo sapiens) (UniProt P11473); experiment: qHTS assay for small molecule agonists of vitamin D receptor signaling (AID 588543);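 note: 0% = DMSO basal and 100% = reference agonist control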
Method in brief: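 β-lactamase reporter, VDR-UAS-bla HEK293T, agonist mode. Cells plated 5 h at 37 °C, compound titration 16 h at 37 °C, CCF4 dye 2 h RT, ratio 460/530 nm. Hill fit → EC50, efficacy vs 50 nM 1α,25-(OH)2D3.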

[18] = qHTS assay for small molecule agonists of retinoid X receptor alpha signaling (AID 588544); settings: HEK293T RXRa-UAS-bla, beta-lactamase reporter, 18 h; 530 nm emission;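 for activation: 0% = DMSO basal wells and 100% = reference agonist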
[19] = target: Retinoic acid receptor RXR-alpha (Homo sapiens) (UniProt P19793); experiment: as above
[20] = qHTS assay for small molecule agonists of the antioxidant response element (ARE) signaling pathway (AID 651741; active = well fitted activation curve with a large enough effect in the signal ratio; the % refers to the signal ratio; note: % of control where 0% means no effect)
Method in brief: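 CellSensor ARE-bla HepG2 cells (2,000/well) carrying ARE-driven beta-lactamase, exposed 16 h at 37 C. LiveBLAzer B/G FRET substrate added for 2 h at room temperature; fluorescence intensity read.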

[21] = qHTS assay for small molecule agonists of the antioxidant response element (ARE) signaling pathway measured by Nrf2-dependant transcriptional activity - cell viability counter screen (AID 720653; active = well fitted curve in the direction sought with a large enough effect in the repeat runs; an effect the other way counts as inactive or inconclusive; note: % is set by controls: 0 for no effect and ±100 for the full control effect); settings: ARE-bla HepG2 viability, CellTiter-Glo ATP luminescence, 16 h; max response: stronger effect = lower value
Method in brief: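 ARE-bla HepG2 cells treated with compounds for 16 h at 37C; this counter screen measures viability as intracellular ATP by CellTiter-Glo luminescence after 30 min at room temperature.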

[22] = qHTS assay for cell viability of HEK293 cells (AID 743288; active = well fitted curve in the direction sought with a large enough effect; an effect the other way counts as inactive or inconclusive; note: % is set by controls: 0 for no effect and ±100 for the full control effect; nearly all actives have a fitted effect of over 50% in size); settings: ATP luminescence (CellTiter-Glo), 18 h; max response: stronger effect = lower value
Method in brief: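 Environmental chemicals tested in qHTS format against parental HEK293 cells; 18 h treatment, 37 C; read-out ATP luminescence (CellTiter-Glo), 30 min RT development.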

[23] = qHTS assay for cell viability of the p53RE-bla HCT-116 cell line (AID 743292; active = well fitted curve in the direction sought with a large enough effect; an effect the other way counts as inactive or inconclusive; note: % is set by controls: 0 for no effect and ±100 for the full control effect; nearly all actives have a fitted effect of over 55% in size)
Method in brief: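 ATP-based luminescent viability (CellTiter-Glo, 30 min RT) after 16 h compound treatment at 37 C of p53RE-bla HCT-116 cells, seeded at 4,000 cells/well and rested 5 h before dosing.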

FC(F)(F)c1ccccc1Cl
inactive: activation [1] -1.54%

CCC(C)c1cc([N+](=O)[O-])cc([N+](=O)[O-])c1O (stereo not given)
inactive: activation [1] 4.38% | activation [2] -12.7% | Potency [4] | Potency [5] | Potency [6] | Potency [7] | max response [9] 15.9% | activity change % (negative = inhibition) [10] -14.7% | activation [12] -0.876% | activation [13] 6.77% | max response [14] -1.93% | Potency [15]
-3.63%: max response [8]
0.93%: max response [3]
active: Potency [11] 6.31 µM

CCNc1ccccc1
inactive: activation [1] -3.11% | outcome [16]

O=C(O)C1(C(=O)Nc2ccc(Cl)cc2Cl)CC1
inactive: activation [1] -11.8%

CCCCCCc1ccc(-c2ccc(C#N)cc2)cc1
inactive: activation [1] -1.9%

CCC(C)=O
inactive: activation [1] -0.657% | outcome [16]

COC(=O)c1ccccc1S(=O)(=O)NC(=O)Nc1nc(OC(F)F)cc(OC(F)F)n1
inactive: activation [1] 2.12% | outcome [16]

CN/C(=N/[N+](=O)[O-])NCC1CCOC1 (stereo not given)
inactive: activation [1] -2.75% | activation [2] 0.122% | outcome [16] | Potency [4] | Potency [6] | outcome [17] | Potency [19] | activity change % (negative = inhibition) [10] -1.83% | Potency [20] | activation [11] 3.08% | activation [12] -0.877% | activation [13] -0.372% | max response [14] -0.384% | Potency [15] | max response [21] -9.26% | max response [22] -6.54% | Potency [23]
-9.02%: max response [18]
22.2%: max response [3]

O=P(Oc1ccccc1)(Oc1ccccc1)Oc1ccccc1
29%: max response [3]
inactive: activation [1] 1.95% | activation [2] 6.86% | outcome [16] | Potency [4] | Potency [5] | Potency [6] | outcome [17] | Potency [7] | max response [9] -15.3% | activity change % (negative = inhibition) [10] -5.53% | activation [11] -5.18% | activation [12] -2% | activation [13] 2.98% | max response [14] -0.776% | Potency [15] | max response [21] -2.38% | max response [22] -15.7% | Potency [23]
0.157%: max response [8]

CCCCCCCCCCCCC1CO1 (stereo not given)
inactive: activation [1] -2.55% | outcome [16]
